Reference: PubChem BioAssay
Where “and” joins values, the source holds several entries; their conditions need not be identical. Equal values may be shown once. Inconclusive results are not listed. Calls of active or inactive are those of the source. Unless noted, no stated cut-off is given here; in the data, active means inhibition above about 80%; inactive means the rest.

Key:
[1] = viability loss in pontine glioma line – cell-based, JHH-DIPG-1, MIPE4.0, CellTiter-Glo, qHTS, dose response (AID 1347062; cut-off not given, nearly all actives have AC50 up to about 27 µM;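 on AC50: cells exposed to compound for two days before readout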); details: JHH-DIPG-1 viability, CellTiter-Glo ATP luminescence
[2] = molecular target: Mitogen-activated protein kinase 7 (Homo sapiens) (UniProt Q13164); test: Gal4-ERK5 driven luciferase induction – cell-based, HTS, primary screen (AID 1508626;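 active means luciferase signal above three times the same-plate solvent-only control wells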;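 further: luciferase driven by Gal4-ERK5 fusion binding five Gal4 sites before minimal TATA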); details: HeLa Gal4-ERK5 transactivation, 18 h, at 5 µM, stronger effect = higher value
[3] = galactose survival enhancers in mitochondrial complex I cybrids – cell-based, galactose medium, ATP luminescence, primary screen (AID 1645843;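 active means z-score of at least 1.8 in each of two replicates, scored against plate mean and spread of sample wells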;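 further: positive z means more ATP and so rescue of galactose-driven cybrid death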); details: complex I mutant cybrid cells, 72 h, stronger effect = higher value
[4] = viability loss in pontine glioma line – cell-based, SU-DIPG-XIII, MIPE5.0, CellTiter-Glo, qHTS, dose response (AID 1347064; cut-off not given, nearly all actives have AC50 up to about 23 µM;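 on AC50: cells exposed to compound for 48 hours before the viability read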); details: CellTiter-Glo ATP luminescence
[5] = viability loss in pontine glioma line – cell-based, SU-DIPG-XXV, MIPE5.0, CellTiter-Glo, qHTS, dose response (AID 1347065; cut-off not given, nearly all actives have AC50 up to about 26 µM;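 further: cells exposed to compound for 48 hours before ATP readout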); details: CellTiter-Glo ATP luminescence
[6] = JHH-DIPG-1 glioma cell viability, MIPE5.0 library, CellTiter-Glo luminescence, qHTS (AID 1347067; cut-off not given, nearly all actives have AC50 up to about 26 µM;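 further: cells exposed to compound for 48 hours before readout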); details: JHH-DIPG-1 glioma viability, CellTiter-Glo ATP luminescence
[7] = growth inhibition of DIPG cells – cell-based, MIPE5.0 library, qHTS (AID 1347068; cut-off not given, nearly all actives have IC50 up to about 30 µM); details: SU-DIPG-XXV viability
[8] = viability loss in pontine glioma line – cell-based, SU-DIPG-IV, MIPE4.0, CellTiter-Glo, qHTS, dose response (AID 1347063; cut-off not given, nearly all actives have AC50 up to about 30 µM;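 further: compound exposure lasted 48 hours before the viability readout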); details: CellTiter-Glo ATP luminescence
[9] = growth inhibition of DIPG cells – cell-based, MIPE4.0 library, CellTiter-Glo luminescence, qHTS (AID 1347066; cut-off not given, nearly all actives have AC50 up to about 30 µM;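 further: cells exposed to compound for 48 hours before readout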); details: SU-DIPG-VI viability, CellTiter-Glo ATP luminescence
[10] = growth inhibition, single agents and combos, LFS_MB_1R, cell-based, cisplatin or BGB combos, synergistic combos for chromothripsis tumors (AID 1671452); details: LFS_MB_1R medulloblastoma cells, stronger effect = higher value;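 further: cells exposed for 96 hours before readout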
[11] = growth inhibition, single agents and combos, CRL2098, cell-based, BGB or cisplatin IC20 combos, synergistic combos for chromothripsis tumors (AID 1671454); details: CRL2098 osteosarcoma cells, drug combinations, stronger effect = higher value;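 further: cells exposed for 96 h before readout; 0% = vehicle DMSO and 100% = killing by high DMSO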
[12] = growth inhibition, single agents and combos, HD-MB03, cell-based, BGB or cisplatin IC20 combos, synergistic combos for chromothripsis tumors (AID 1671455; in the data active means inhibition above about 83%;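 further: 0% = vehicle DMSO and 100% = high DMSO as cytotoxic control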); details: HD-MB03 medulloblastoma cells, stronger effect = higher value
[13] = growth inhibition, single agents and combos, UWB1.289, cell-based, BGB or cisplatin combos, synergistic combos for chromothripsis tumors (AID 1671456); details: UWB1.289 ovarian carcinoma cells, stronger effect = higher value;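 further: cells exposed to compound for four days; 0% = vehicle DMSO and 100% = killing by high DMSO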
[14] = growth inhibition, single agents and combos, LFS_MB_2R, cell-based, cisplatin combos, synergistic combos for chromothripsis tumors (AID 1671457); details: LFS_MB_2R medulloblastoma cells, stronger effect = higher value;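 further: cells exposed to compound for four days before readout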
[15] = UWB1.289_BRCA1 ovarian cancer growth, cell-based, BGB or cisplatin combinations (AID 1671459); details: UWB1.289 BRCA1 ovarian carcinoma, drug combinations, stronger effect = higher value
[16] = drug combination toxicity in non-malignant astrocytes – cell-based, BGB or cisplatin IC20 combos, cytotoxicity control for chromothriptic childhood tumor combination screen (AID 1671460); details: Human astrocytes, viability inhibition, drug combinations, at 0.5 µM, stronger effect = higher value;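 further: cells exposed to compounds for 96 hours before viability readout; 0% = vehicle and 100% = killing control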
[17] = BT084 cell growth, single and combined drugs, ICGC_MB145, cisplatin and BGB IC40 combos (AID 1671461); details: BT084 medulloblastoma cells, drug combinations, stronger effect = higher value;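 further: cells exposed to drugs for 96 hours; 0% = vehicle DMSO and 100% = high DMSO full killing control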
[18] = RCMB18 cell growth, single agent and combined, cisplatin and BGB IC40 combos (AID 1671462); details: RCMB18 medulloblastoma cells, stronger effect = higher value;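 further: cells exposed to compound for four days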
[19] = CRL1545 cell growth, single agent and combined, cisplatin and BGB IC20 combos (AID 1671464); details: CRL1545 osteosarcoma cells, stronger effect = higher value;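 further: cells exposed to compound for 96 hours before readout; 0% = vehicle DMSO and 100% = high DMSO killing control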
[20] = measured here: combination with BGB IC40, at 0.05 µM
[21] = measured here: combination with cisplatin, at 0.5 µM
[22] = measured here: combination with cisplatin, at 5 µM
[23] = measured here: combination with BGB at IC20, at 0.5 µM
[24] = measured here: combination with cisplatin at IC20, at 0.5 µM
[25] = measured here: combo with BGB at IC20, at 0.5 µM
[26] = measured here: combo with cisplatin at IC20, at 0.5 µM
[27] = measured here: inhibition with BGB combination, at 0.05 µM
[28] = measured here: inhibition with cisplatin combination, at 0.05 µM
[29] = BGB combination, concentration series, at 5 µM
[30] = cisplatin combination, concentration series, at 5 µM
[31] = measured here: combo with BGB IC20
[32] = measured here: combo with cisplatin IC20
[33] = cisplatin combination, at 0.5 µM
[34] = measured here: BGB IC40 combination 0.05 uM, at 0.05 µM
[35] = measured here: BGB IC40 combination, at 0.05 µM
[36] = measured here: with BGB IC20 combination, at 0.5 µM
[37] = measured here: with cisplatin IC20 combination, at 0.5 µM

Chain of Mitogen-activated protein kinase 7 (Homo sapiens) (Q13164 whole entry, looked up, the tested form may be a part): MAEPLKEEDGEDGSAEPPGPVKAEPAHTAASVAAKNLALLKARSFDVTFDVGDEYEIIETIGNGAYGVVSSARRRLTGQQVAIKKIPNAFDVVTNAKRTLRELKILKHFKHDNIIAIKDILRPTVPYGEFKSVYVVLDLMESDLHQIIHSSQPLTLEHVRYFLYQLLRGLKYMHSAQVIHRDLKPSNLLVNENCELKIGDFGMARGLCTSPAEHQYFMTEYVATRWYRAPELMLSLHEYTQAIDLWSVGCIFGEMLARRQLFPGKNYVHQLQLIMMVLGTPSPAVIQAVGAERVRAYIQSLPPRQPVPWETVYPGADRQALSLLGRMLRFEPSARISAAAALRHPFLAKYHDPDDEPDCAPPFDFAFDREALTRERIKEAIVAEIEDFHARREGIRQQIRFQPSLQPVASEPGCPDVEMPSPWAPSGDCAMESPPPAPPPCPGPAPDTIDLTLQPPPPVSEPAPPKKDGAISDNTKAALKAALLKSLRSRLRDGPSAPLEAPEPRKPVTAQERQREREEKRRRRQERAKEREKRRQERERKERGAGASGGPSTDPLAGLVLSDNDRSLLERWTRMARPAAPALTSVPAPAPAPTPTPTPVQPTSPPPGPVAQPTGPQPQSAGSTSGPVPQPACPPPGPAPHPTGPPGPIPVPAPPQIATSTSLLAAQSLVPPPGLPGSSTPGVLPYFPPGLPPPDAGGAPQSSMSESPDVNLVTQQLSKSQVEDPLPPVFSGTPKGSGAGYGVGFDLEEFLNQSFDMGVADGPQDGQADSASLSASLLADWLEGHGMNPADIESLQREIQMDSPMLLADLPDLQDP

Clc1ccc(C(Cn2ccnc2)OCc2ccsc2Cl)c(Cl)c1 (stereo not drawn)
outcome [1]: inactive
luciferase signal [2]: 72 AU (inactive)
z-score [3]: -1.6 (inactive)

O=C(O)[C@H](O)[C@@H](O)[C@H](O[C@@H]1O[C@H](CO)[C@H](O)[C@H](O)[C@H]1O)[C@H](O)CO
outcome [4]: inactive
outcome [5]: inactive
outcome [6]: inactive
outcome [7]: inactive

CN1CCN(c2c(F)cc3c(=O)c(C(=O)O)cn4c3c2OCN4C)CC1
outcome [1]: inactive
outcome [8]: inactive
outcome [9]: inactive
inhibition ([10]; at 0.5 µM): -24.2% (inactive)
inhibition [10, 20]: -29.1%
inhibition [10, 21]: -7.67%
inhibition [10, 22]: 23.6%
inhibition ([11]; at 0.5 µM): -52.3% (inactive)
inhibition [11, 23]: -51%
inhibition [11, 24]: -59.8%
inhibition ([12]; at 0.5 µM): -2.64% (inactive)
inhibition [12, 25]: 4.92%
inhibition [12, 26]: 0.073%
inhibition ([13]; at 0.5 µM): -1.17% (inactive)
inhibition [13, 27]: -15.9%
inhibition [13, 28]: 9.55%
inhibition ([14]; at 0.5 µM): -13.7% (inactive)
inhibition [14, 21]: -20.3%
inhibition [14, 22]: -60.6%
inhibition [15, 29]: 1.13%
inhibition ([15]; at 0.5 µM): 0.06% (inactive)
inhibition [15, 30]: 8.22%
inhibition [16]: 6.55% (inactive)
inhibition [16, 31]: 4.16%
inhibition [16, 32]: 12.5%
inhibition ([17]; at 0.5 µM): -6.03% (inactive)
inhibition [17, 33]: -9.98%
inhibition ([17]; cisplatin combination, at 5 µM): 4.69%
inhibition [17, 34]: 6.42%
inhibition ([17]; single agent, at 5 µM): -5.93%
inhibition ([18]; at 0.5 µM): -12.6% (inactive)
inhibition ([18]; cisplatin combo, at 5 µM): -14.3%
inhibition [18, 35]: -20.1%
inhibition [18, 21]: -5.19%
inhibition ([18]; single agent, at 5 µM): -1.41%
inhibition ([19]; at 0.5 µM): -1.5% (inactive)
inhibition [19, 36]: -0.247%
inhibition [19, 37]: -4.44%
inhibition ([19]; single agent, at 0.05 µM): -8.36%
inhibition ([19]; single agent, at 5 µM): 2.43%

O=C(CCCCCCC(=O)Nc1ccccc1)NO
AC50 [1]: 3720 nM (active)
AC50 [4]: 1180 nM (active)
AC50 [5]: 833 nM (active)
AC50 [6]: 1480 nM (active)
outcome [7]: inactive
inhibition ([10]; at 0.5 µM): 17.4% (inactive)
inhibition [10, 20]: -3.43%
inhibition [10, 21]: 21.7%
inhibition [10, 22]: 83.1%
inhibition ([11]; at 0.5 µM): -45.6% (inactive)
inhibition [11, 23]: -78.4%
inhibition [11, 24]: -12.2%
inhibition ([12]; at 0.5 µM): 22% (inactive)
inhibition [12, 25]: 21%
inhibition [12, 26]: 48.3%
inhibition ([13]; at 0.5 µM): 14.7% (inactive)
inhibition [13, 27]: -38.8%
inhibition [13, 28]: -24.2%
inhibition ([14]; at 0.5 µM): -2.63% (inactive)
inhibition [14, 21]: 3.49%
inhibition [14, 22]: 79.7%
inhibition [15, 29]: 69.1%
inhibition ([15]; at 0.5 µM): 9.38% (inactive)
inhibition [15, 30]: 84.7%
inhibition [16]: -0.71% (inactive)
inhibition [16, 31]: -2.1%
inhibition [16, 32]: -2.33%
inhibition ([17]; at 0.5 µM): 10.3% (inactive)
inhibition [17, 33]: 36%
inhibition ([17]; cisplatin combination, at 5 µM): 98.4%
inhibition [17, 34]: -23.4%
inhibition ([17]; single agent, at 5 µM): 87.4%
inhibition ([18]; at 0.5 µM): 14.4% (inactive)
inhibition ([18]; cisplatin combo, at 5 µM): 93.4%
inhibition [18, 35]: -14.3%
inhibition [18, 21]: 47.6%
inhibition ([18]; single agent, at 5 µM): 78.3%
inhibition ([19]; at 0.5 µM): 74.5% (inactive)
inhibition [19, 36]: 65.9%
inhibition [19, 37]: 78.3%
inhibition ([19]; single agent, at 0.05 µM): -34.3%
inhibition ([19]; single agent, at 5 µM): 88.9%

O=C(O)c1cc(=O)[nH]c(=O)[nH]1
outcome [1]: inactive
outcome [8]: inactive
outcome [4]: inactive
outcome [5]: inactive
outcome [9]: inactive
outcome [6]: inactive
outcome [7]: inactive
inhibition ([10]; at 0.5 µM): -8.32% (inactive) and -28.4% (inactive)
inhibition [10, 20]: -17.9% and -11.5%
inhibition [10, 21]: 16.2% and -37.9%
inhibition [10, 22]: -31% and -23.1%
inhibition ([11]; at 0.5 µM): 2.38% (inactive) and -59.4% (inactive)
inhibition [11, 23]: -8.75% and -29.4%
inhibition [11, 24]: 11.3% and -77.4%
inhibition ([12]; at 0.5 µM): 6.65% (inactive) and -10.7% (inactive)
inhibition [12, 25]: 8.02% and -14.5%
inhibition [12, 26]: 1.03% and -2.03%
inhibition ([13]; at 0.5 µM): 9.26% (inactive) and -11.7% (inactive)
inhibition [13, 27]: 1.2% and -34.8%
inhibition [13, 28]: -6.87% and -27.5%
inhibition ([14]; at 0.5 µM): 8.17% (inactive) and -25% (inactive)
inhibition [14, 21]: -0.428% and -22.3%
inhibition [14, 22]: 15.8% and -23.2%
inhibition [15, 29]: 11.8% and -20.6%
inhibition ([15]; at 0.5 µM): 7.12% (inactive) and -21.5% (inactive)
inhibition [15, 30]: 16.5% and -12.9%
inhibition [16]: 6.1% (inactive) and -13.7% (inactive)
inhibition [16, 31]: 3.75% and -11.6%
inhibition [16, 32]: 18.5% and -10.3%
inhibition ([17]; at 0.5 µM): 0.676% (inactive) and -23.4% (inactive)
inhibition [17, 33]: 4.02% and -10.6%
inhibition ([17]; cisplatin combination, at 5 µM): -30.1% and 9.58%
inhibition [17, 34]: 29.1% and 10.4%
inhibition ([17]; single agent, at 5 µM): 10.6% and -23.7%
inhibition ([18]; at 0.5 µM): 4.65% (inactive) and -11.2% (inactive)
inhibition ([18]; cisplatin combo, at 5 µM): 33.1% and 20.6%
inhibition [18, 35]: 20.2% and -17.2%
inhibition [18, 21]: 10.8% and 27.7%
inhibition ([18]; single agent, at 5 µM): -13.7% and -20.9%
inhibition ([19]; at 0.5 µM): -2.03% (inactive) and 7.29% (inactive)
inhibition [19, 36]: -9.08% and 1.78%
inhibition [19, 37]: 1.49% and 10%
inhibition ([19]; single agent, at 0.05 µM): 0.986% and -9.64%
inhibition ([19]; single agent, at 5 µM): -15.6% and -9.76%
